C diff growth: C. difficile growth inhibitors, primary screen, HTS; Clostridium difficile clinical isolate growth, OD600, 24 h; hits give low values; growth activity, negative = inhibition, % at 16 µg/mL (by protocol); 86,000 compounds, 0.25% hits;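 active = mean growth activity at or below -80% and every replicate also at or below -80%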
Pf Dd2 growth: P. falciparum Dd2 growth inhibitors, primary screen, SYBR Green fluorescence, single dose replicates; activity change, % at 10 µM; 94,000 compounds, 2.3% hits; AID 1159554, 2015; 72 h; hits give low values; in the data active = activity change below about -80%
A number is an active result; n = inactive; x = no result given; ! = not active in a repeat. The list is not random: actives were taken first. Their share in the collection is about 2.3%.

SMILES	C diff growth	Pf Dd2 growth
C/C=C/c1ccc(C2[C@@H]3CN(C(C)=O)C[C@H]2N3)cc1 (some centres not stated)	n	n
C/C=C/c1ccc(C2[C@@H]3CN(Cc4ccccn4)C[C@H]2N3)cc1 (some centres not stated)	n	n
C/C=C/c1ccc(C2[C@@H]3CN(Cc4cccc(F)c4)C[C@H]2N3)cc1 (some centres not stated)	n	-88.2!
Cc1ccc(OC(=O)N(C)C[C@H]2OCc3ccccc3-c3c(n(C)c4ccccc34)C(=O)N([C@H](C)CO)C[C@@H]2C)cc1	n	-87.5
COc1cccc(-c2ccc([C@@H]3[C@H]4CN(C(=O)Cc5ccncc5)CCCCN4[C@H]3CO)cc2)c1	n	n
Cc1ccc(OC(=O)N(C)C[C@@H]2OCc3ccccc3-c3c(n(C)c4ccccc34)C(=O)N([C@@H](C)CO)C[C@@H]2C)cc1	n	n
CC=Cc1ccc2n(c1=O)C[C@@H]1[C@@H](CO)[C@H](C(=O)OC)[C@H]2N1C(=O)CC1CC1 (mixture of isomers)	n	n
COC(=O)[C@@H]1N[C@@H]2c3ccc(C4=CCCC4)c(=O)n3C[C@@H]2[C@H]1CO	n	x
C/C=C/c1ccc(C2[C@@H]3CN(Cc4cccnc4)C[C@H]2N3)cc1 (some centres not stated)	n	-84.2!

Screens from PubChem.
